Measurements as given in the supplement of paper PMC6411743.
± gives the standard deviation of the averaged measurements. About 6,200 targets were measured; listed, in parts, are those with the largest changes and a random draw of the rest.

Compound: Nc1ncnc2c1ncn2[C@@H]1O[C@H](COP(=O)(O)OP(=O)(O)NP(=O)(O)O)[C@@H](O)[C@H]1O [adenylyl imidodiphosphate]
Assay: NP40-soluble protein abundance relative to vehicle (solubility fold change) (ratio); higher = more soluble protein in presence of AMP-PNP
How it was run: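 Jurkat crude lysate (Dounce-homogenised) was treated with eight concentrations from 0.1 to 10 mM for 10 min at room temperature, then 3 min at 37 °C. It was solubilised with 0.8% NP40 and benzonase (60 min, 4 °C) and ultracentrifuged, and the supernatant was TMT-labelled for LC-MS/MS. Intensities were vsn-normalised, and the value is the fold change against the NP40-processed vehicle per replicate, from three independent experiments.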

UniProt Q96MF7, sequence (Q96MF7 whole entry, one chain of several): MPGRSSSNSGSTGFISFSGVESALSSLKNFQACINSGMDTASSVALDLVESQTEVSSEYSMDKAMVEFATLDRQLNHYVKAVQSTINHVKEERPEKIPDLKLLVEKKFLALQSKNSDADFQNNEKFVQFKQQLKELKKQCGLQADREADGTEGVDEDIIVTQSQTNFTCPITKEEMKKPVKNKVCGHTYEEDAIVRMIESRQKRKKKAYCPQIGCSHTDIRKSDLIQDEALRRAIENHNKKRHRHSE
UniProt Q9UKV3, sequence (Q9UKV3 whole entry, one chain of several): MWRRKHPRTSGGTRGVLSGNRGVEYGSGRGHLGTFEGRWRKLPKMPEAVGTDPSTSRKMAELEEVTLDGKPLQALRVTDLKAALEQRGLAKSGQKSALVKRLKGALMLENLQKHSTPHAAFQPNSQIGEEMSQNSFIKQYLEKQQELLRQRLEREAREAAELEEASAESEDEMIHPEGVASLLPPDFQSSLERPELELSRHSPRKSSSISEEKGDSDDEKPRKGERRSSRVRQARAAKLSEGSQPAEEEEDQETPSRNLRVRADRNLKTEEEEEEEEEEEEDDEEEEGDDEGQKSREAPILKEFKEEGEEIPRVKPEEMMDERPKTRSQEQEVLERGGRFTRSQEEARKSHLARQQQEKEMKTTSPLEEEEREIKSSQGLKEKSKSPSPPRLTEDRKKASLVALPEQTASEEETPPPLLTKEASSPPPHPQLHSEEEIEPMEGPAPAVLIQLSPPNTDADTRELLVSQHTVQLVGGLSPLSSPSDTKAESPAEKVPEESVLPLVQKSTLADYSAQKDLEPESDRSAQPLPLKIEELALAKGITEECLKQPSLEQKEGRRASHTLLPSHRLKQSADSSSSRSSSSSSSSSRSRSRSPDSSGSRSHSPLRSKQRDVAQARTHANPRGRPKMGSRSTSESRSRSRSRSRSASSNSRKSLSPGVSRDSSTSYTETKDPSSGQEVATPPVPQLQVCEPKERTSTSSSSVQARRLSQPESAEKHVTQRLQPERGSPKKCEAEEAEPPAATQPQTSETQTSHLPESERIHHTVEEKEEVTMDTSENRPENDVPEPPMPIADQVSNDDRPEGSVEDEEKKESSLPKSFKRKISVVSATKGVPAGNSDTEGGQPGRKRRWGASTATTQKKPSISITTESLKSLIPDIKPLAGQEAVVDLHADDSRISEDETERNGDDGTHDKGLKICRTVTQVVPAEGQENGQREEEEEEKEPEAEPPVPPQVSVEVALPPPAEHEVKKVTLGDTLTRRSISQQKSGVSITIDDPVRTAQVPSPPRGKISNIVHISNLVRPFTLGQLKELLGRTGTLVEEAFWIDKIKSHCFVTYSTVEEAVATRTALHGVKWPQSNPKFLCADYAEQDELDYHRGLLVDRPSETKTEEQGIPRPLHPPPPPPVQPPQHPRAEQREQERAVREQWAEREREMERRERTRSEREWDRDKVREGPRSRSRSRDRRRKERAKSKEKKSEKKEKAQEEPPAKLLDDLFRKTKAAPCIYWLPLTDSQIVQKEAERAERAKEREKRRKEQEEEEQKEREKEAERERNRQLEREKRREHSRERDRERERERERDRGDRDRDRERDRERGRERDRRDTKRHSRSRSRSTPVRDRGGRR
UniProt O95232, sequence (O95232 whole entry, one chain of several): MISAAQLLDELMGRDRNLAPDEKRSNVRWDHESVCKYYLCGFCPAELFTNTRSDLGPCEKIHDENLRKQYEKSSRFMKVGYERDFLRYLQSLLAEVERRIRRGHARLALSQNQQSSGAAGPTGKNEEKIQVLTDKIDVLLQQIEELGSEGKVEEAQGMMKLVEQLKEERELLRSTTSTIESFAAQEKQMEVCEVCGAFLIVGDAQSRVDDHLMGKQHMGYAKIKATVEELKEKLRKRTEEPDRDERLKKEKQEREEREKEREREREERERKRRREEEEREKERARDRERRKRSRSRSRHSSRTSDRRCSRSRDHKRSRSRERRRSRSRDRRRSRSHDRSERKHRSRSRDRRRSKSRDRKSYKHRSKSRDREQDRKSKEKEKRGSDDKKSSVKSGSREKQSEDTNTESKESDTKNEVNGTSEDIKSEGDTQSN
UniProt P61020, sequence (P61020 whole entry, one chain of several): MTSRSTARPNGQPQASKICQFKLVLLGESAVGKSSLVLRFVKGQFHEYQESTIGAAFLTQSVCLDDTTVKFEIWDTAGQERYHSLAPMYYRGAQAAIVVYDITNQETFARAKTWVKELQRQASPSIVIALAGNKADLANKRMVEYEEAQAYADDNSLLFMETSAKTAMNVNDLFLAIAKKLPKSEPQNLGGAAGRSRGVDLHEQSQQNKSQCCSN
UniProt Q9Y2K7, sequence (Q9Y2K7 whole entry, one chain of several): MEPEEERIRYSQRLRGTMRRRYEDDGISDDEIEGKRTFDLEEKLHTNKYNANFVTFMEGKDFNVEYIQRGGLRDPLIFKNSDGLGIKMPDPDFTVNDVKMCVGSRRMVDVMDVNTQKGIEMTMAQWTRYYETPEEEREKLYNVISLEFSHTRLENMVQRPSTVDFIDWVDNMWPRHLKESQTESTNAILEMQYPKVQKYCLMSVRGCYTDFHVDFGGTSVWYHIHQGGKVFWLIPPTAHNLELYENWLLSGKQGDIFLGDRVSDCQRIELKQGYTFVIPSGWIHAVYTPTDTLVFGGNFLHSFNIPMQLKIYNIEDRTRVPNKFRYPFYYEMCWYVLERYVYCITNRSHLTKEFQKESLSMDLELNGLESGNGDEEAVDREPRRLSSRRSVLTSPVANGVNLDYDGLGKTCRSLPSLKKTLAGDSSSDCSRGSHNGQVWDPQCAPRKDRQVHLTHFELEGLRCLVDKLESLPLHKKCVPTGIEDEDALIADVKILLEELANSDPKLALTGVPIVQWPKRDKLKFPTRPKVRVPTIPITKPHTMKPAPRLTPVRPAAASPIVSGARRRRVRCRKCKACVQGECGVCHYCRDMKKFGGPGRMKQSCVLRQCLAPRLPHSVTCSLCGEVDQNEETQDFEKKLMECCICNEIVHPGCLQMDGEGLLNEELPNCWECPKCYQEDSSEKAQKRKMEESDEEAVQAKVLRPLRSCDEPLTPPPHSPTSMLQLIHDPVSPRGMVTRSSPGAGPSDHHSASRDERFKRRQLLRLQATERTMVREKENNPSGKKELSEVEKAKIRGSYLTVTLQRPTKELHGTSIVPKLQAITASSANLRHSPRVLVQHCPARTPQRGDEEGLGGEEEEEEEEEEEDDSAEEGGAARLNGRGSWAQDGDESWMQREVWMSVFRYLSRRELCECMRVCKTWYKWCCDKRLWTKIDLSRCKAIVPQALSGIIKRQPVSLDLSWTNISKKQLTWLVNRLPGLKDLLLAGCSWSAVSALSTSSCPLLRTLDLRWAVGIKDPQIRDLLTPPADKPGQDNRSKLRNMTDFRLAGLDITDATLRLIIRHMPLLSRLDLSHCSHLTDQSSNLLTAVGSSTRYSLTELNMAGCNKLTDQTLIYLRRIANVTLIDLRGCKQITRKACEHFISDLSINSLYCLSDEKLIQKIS
UniProt O14523, sequence (O14523 whole entry): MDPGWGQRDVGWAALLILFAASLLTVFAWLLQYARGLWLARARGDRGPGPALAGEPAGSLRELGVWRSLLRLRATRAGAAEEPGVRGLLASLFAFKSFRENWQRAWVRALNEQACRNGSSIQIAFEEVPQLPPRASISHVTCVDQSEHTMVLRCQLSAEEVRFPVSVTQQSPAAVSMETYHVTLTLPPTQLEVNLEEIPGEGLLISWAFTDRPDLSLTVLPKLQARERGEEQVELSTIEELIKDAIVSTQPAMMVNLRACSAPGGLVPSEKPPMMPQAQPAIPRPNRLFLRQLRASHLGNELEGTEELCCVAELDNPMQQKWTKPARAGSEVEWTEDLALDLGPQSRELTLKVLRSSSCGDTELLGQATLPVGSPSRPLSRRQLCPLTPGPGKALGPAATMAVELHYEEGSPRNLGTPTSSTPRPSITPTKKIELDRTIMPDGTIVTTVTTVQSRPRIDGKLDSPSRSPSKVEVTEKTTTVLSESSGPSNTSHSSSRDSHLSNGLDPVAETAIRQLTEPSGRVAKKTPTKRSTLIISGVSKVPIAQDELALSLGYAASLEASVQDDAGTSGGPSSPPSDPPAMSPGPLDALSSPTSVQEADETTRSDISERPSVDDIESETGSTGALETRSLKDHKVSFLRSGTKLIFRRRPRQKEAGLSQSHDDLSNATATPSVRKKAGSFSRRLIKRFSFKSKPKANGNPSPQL
UniProt O43242, sequence (O43242 whole entry): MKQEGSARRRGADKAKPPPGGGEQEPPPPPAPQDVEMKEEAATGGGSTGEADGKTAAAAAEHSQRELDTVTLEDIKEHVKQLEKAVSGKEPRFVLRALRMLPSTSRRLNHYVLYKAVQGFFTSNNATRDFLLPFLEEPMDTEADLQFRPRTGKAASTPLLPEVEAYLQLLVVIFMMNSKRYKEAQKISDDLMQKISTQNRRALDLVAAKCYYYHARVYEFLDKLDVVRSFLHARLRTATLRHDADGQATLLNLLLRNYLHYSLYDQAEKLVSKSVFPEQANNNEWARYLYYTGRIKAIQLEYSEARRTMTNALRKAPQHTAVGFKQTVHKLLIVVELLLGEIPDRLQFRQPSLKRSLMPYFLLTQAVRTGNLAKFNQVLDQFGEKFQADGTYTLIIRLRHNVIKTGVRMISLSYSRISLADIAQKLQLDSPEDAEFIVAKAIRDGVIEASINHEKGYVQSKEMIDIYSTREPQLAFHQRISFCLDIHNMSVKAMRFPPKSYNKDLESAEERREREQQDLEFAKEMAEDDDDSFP
UniProt O43819, sequence (O43819 whole entry): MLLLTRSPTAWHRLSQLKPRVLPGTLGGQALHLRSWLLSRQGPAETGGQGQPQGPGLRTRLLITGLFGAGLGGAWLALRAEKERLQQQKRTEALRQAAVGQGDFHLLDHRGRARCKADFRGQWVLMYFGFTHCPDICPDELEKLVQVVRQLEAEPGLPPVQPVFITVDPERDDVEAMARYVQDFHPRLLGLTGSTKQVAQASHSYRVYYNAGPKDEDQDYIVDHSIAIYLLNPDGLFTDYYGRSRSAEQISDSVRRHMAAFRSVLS

Target	NP40-soluble protein abundance (concentration: 1mM)	NP40-soluble protein abundance (concentration: 2mM)	NP40-soluble protein abundance (concentration: 4mM)	NP40-soluble protein abundance (concentration: 6mM)	NP40-soluble protein abundance (concentration: 8mM)	NP40-soluble protein abundance (concentration: 10mM)
H7C5A7|O14734 (UniProt O14734)	0.962 ± 0.017	0.932 ± 0.036	0.956 ± 0.013	0.984 ± 0.061	0.97 ± 0.015	0.961 ± 0.02
UniProt O14523|O14523-2	0.973 ± 0.015	0.988 ± 0.013	0.985 ± 0.037	0.968 ± 0.027	0.97 ± 0.047	1.01 ± 0.06
LSM1 (UniProt O15116)	0.913 ± 0.018	0.961 ± 0.041	0.921 ± 0.0096	0.918 ± 0.023	0.907 ± 0.011	0.897 ± 0.024
J3QTA2|Q99933|Q99933-3|Q99933-4 (UniProt Q99933)	1.01 ± 0.028	1.029 ± 0.0083	0.992 ± 0.012	0.99 ± 0.03	0.965 ± 0.038	0.993 ± 0.021
CAND2 (UniProt O75155)	0.973 ± 0.018	0.942 ± 0.027	0.986 ± 0.045	1 ± 0.066	1.01 ± 0.031	1.02 ± 0.023
F8VVZ0|P61020 (UniProt P61020)	1.03 ± 0.028	0.993 ± 0.013	1.01 ± 0.024	1.07 ± 0.026	1.08 ± 0.064	1.05 ± 0.018
H0YIV9|O43716 (UniProt O43716+H0YIV9)	0.973 ± 0.038	1.02 ± 0.038	1.01 ± 0.03	0.988 ± 0.012	0.977 ± 0.015	0.962 ± 0.013
CCDC85C (UniProt A6NKD9)	0.9594 ± 0.0012	1.0044 ± 0.00019	0.953 ± 0.035	0.9849 ± 0.007	0.9793 ± 0.0043	0.9704 ± 0.0054
UniProt A3KMH1|A3KMH1-3	0.93 ± 0.024	0.858 ± 0.098	0.933 ± 0.025	0.874 ± 0.035	0.879 ± 0.017	0.8557 ± 0.0057
F8VU39|J3KPG5|Q9UIF9|Q9UIF9-2|Q9UIF9-3 (UniProt Q9UIF9)	1 ± 0.015	0.9926 ± 0.0061	1.023 ± 0.0073	1.02 ± 0.039	1.01 ± 0.014	1.03 ± 0.037
PSMD3 (UniProt O43242)	0.909 ± 0.031	0.865 ± 0.055	0.885 ± 0.091	0.906 ± 0.087	0.933 ± 0.11	0.915 ± 0.14
A0A0B4J2E5|Q15269 (UniProt Q15269)	1.05 ± 0.019	1.04 ± 0.098	1.23 ± 0.043	1.38 ± 0.036	1.56 ± 0.074	1.52 ± 0.095
RNF113A (UniProt O15541)	1.02 ± 0.038	1.04 ± 0.089	0.999 ± 0.029	0.979 ± 0.017	0.935 ± 0.012	0.973 ± 0.035
J3KPP4|O95232 (UniProt O95232)	1.02 ± 0.036	1.06 ± 0.058	1.06 ± 0.019	1.22 ± 0.015	1.3 ± 0.039	1.51 ± 0.049
J3KQH6|P78364 (UniProt P78364)	1.01 ± 0.067	1.01 ± 0.02	1.01 ± 0.018	1.04 ± 0.047	1.03 ± 0.025	1.05 ± 0.032
CDIPT (UniProt O14735)	0.928 ± 0.062	0.896 ± 0.042	1 ± 0.019	1.01 ± 0.088	1.03 ± 0.073	0.974 ± 0.039
SCO2 (UniProt O43819)	0.972 ± 0.0067	0.949 ± 0.054	0.991 ± 0.04	0.95 ± 0.027	0.936 ± 0.015	0.934 ± 0.045
E9PJF5|G5E9I4|H0YCF7|Q9HCU9 (UniProt Q9HCU9)	1.03 ± 0.018	1.05 ± 0.04	1.01 ± 0.012	1 ± 0.016	0.989 ± 0.041	1.02 ± 0.051
UniProt O14646|O14646-2	1.07 ± 0.052	1.15 ± 0.023	1.23 ± 0.077	1.33 ± 0.14	1.41 ± 0.11	1.49 ± 0.15
CCNT1 (UniProt O60563)	1.1 ± 0.051	1.19 ± 0.074	1.21 ± 0.064	1.25 ± 0.12	1.31 ± 0.11	1.4 ± 0.14
H3BPB8|P34949 (UniProt P34949)	1.029 ± 0.0072	1.01 ± 0.039	1.02 ± 0.027	0.976 ± 0.029	1.01 ± 0.042	0.988 ± 0.048
I3L4X7|Q13227|Q13227-2 (UniProt Q13227)	0.982 ± 0.029	1.03 ± 0.059	1.02 ± 0.064	1.08 ± 0.067	1.05 ± 0.019	1.1 ± 0.019
E9PB61|Q86V81 (UniProt Q86V81)	0.969 ± 0.032	1.08 ± 0.042	1.09 ± 0.027	1.27 ± 0.081	1.41 ± 0.14	1.6 ± 0.28
F6TLX2|Q9HC38-2 (UniProt Q9HC38)	1.01 ± 0.02	1.01 ± 0.014	0.981 ± 0.03	0.958 ± 0.035	0.938 ± 0.034	0.95 ± 0.047
J3KS94|J3QQK6|P02686|P02686-2 (UniProt P02686)	0.968 ± 0.054	0.993 ± 0.035	0.96 ± 0.03	0.928 ± 0.033	0.896 ± 0.013	0.903 ± 0.029
E5RFJ1|Q96MF7 (UniProt Q96MF7)	1.01 ± 0.028	1.03 ± 0.06	1.02 ± 0.035	0.957 ± 0.033	0.989 ± 0.022	0.9706 ± 0.0092
I3VM54|Q9Y2K7 (UniProt Q9Y2K7)	1.02 ± 0.016	1.08 ± 0.045	1.17 ± 0.037	1.26 ± 0.12	1.31 ± 0.11	1.43 ± 0.17
D6RCD0|Q8NBQ5 (UniProt Q8NBQ5)	0.995 ± 0.031	0.9738 ± 0.0077	1.01 ± 0.047	1.06 ± 0.079	1.04 ± 0.056	1.04 ± 0.064
A0A0A6YYC8|I3L1I5 (UniProt I3L1I5)	1.01 ± 0.027	1.02 ± 0.04	1.02 ± 0.012	1.01 ± 0.023	1 ± 0.02	1.009 ± 0.0072
E7EQT4|Q9UKV3-5|S4R3H4|Q9UKV3-3 (UniProt Q9UKV3)	1.05 ± 0.061	1.1 ± 0.021	1.05 ± 0.07	1.03 ± 0.09	0.972 ± 0.04	1.04 ± 0.069
